Screens deposited in PubChem BioAssay by National Center for Advancing Translational Sciences (NCATS).
ATXN2 expr inh – ATXN2 expression inhibition; 360,000 compounds, 0.72% hits; HEK-293 ATXN2-luciferase reporter, luminescence, 24 h; Potency, µM (titrated, usually from 57 µM), hits mostly inhibitors; also: nearly all actives have a fitted effect of over 55% in size
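qHTS (up to 57 uM final) was run with 24 h compound exposure of reporter cells at 37 °C. Each well was multiplexed: SteadyGlo luminescence measured ATXN2-luciferase expression after a fluorogenic Gly-Phe-AFC viability readout (25 uM final).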
KB-3-1 cytotox – KB-3-1 parental cell cytotoxicity; KB-3-1 viability, CellTiter-Glo ATP luminescence, 72 h; Potency, µM (titrated, usually from 46.1 µM), hits mostly cytotoxic; 400,000 compounds, 1.4% hits; AID 1347075; also: nearly all actives have a fitted effect of over 60% in size
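Using CellTiter-Glo luminescence, growth of non-resistant KB-3-1 adenocarcinoma cells is assessed 72 h after pin-tool compound addition at 37 °C. Normalized responses across the concentration series yield fitted curves.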
ATXN viability – viability counter-screen for ATXN expression inhibitors; S2 cells (HEK-293 line with an ATXN2-luciferase reporter) viability, CellTiter-Fluor protease fluorescence, 24 h; Potency, µM (titrated, usually from 56.7 µM), most hits filed as cytotoxic; 400,000 compounds, 0.49% hits; also: nearly all actives have a fitted effect of over 40% in size
HT1080-NT tox – kills 2HG-producing HT-1080-NT fibrosarcoma cells; HT-1080-NT fibrosarcoma viability, CellTiter-Glo ATP luminescence, 48 h; Potency, µM (top dose mostly 46.1 µM), most hits filed as cytotoxic; 360,000 compounds, 1.6% hits; AID 686970;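 also: NT is the 2HG producing partner of a matched IDH1 knockdown line; nearly all actives have a fitted effect of over 55% in size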
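HT-1080-NT; 750 cells/well; 5% FBS RPMI; 48 h compound, 37 degrees C; CellTiter-Glo luminescence; curve fitting and curve-class assignment.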
HT1080 IDH1KD tx – toxicity to HT-1080 IDH1 knockdown cells (counter line); HT-1080 IDH1 knockdown viability, ATP luminescence, 48 h; Potency, µM (doses to about 46.1 µM), most hits filed as cytotoxic; 360,000 compounds, 2% hits; AID 686971
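After a 2 h attachment period, IDH1KD HT-1080 cells took pin-transferred compound for 48 h at 37 °C; ATP-based luminescence after 10 min room-temperature reagent incubation reported viability.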
KB-V1 MDR tox – KB-V1 MDR subline cytotoxicity; KB-V1 MDR cells viability, CellTiter-Glo, 72 h; Potency, µM (highest dose often 46.1 µM), usual class: cytotoxic; 400,000 compounds, 3.4% hits; AID 1347076; also: nearly all actives have a fitted effect of over 60% in size
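Readout: CellTiter-Glo luminescence, 10 min after addition. Cells: KB-V1 MDR subline, 72 h at 37 degrees C with compound. Analysis: corrected, normalized data fitted to concentration-effect curves.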
Large screens that a line does not name were inactive. Only some compounds are listed: those with a hit (about 6.2% of all), similar ones and a draw of the others. Calls follow the shape of the dose curve; as a rule, active = well fitted curve in the direction sought with a large enough effect; inconclusive = small, poorly fitted or top-dose-only effect, or another doubt; inactive = no such curve, though single readings can be large; an effect the other way counts as inactive or inconclusive.

COc1ccc(OCCOc2ccc(S(=O)(=O)N3CCCC3)cc2[N+](=O)[O-])cc1	KB-3-1 cytotox inconclusive, KB-V1 MDR tox 15µM
CC1=Nc2cc(C(=O)NCCCN3CCOCC3)ccc2Sc2c(C)ccc(C)c21	KB-3-1 cytotox inconclusive, HT1080-NT tox 16µM, HT1080 IDH1KD tx 21µM, KB-V1 MDR tox inconclusive
CCc1ccccc1NC(=O)c1cc(S(=O)(=O)N2CCc3ccccc32)ccc1F	none (no result: HT1080-NT tox, HT1080 IDH1KD tx)
Cc1ccc2c(c1)N(CC(=O)N1CCCc3ccccc31)C(=O)CO2	KB-V1 MDR tox 12µM
C#CCn1cc[n+](CC(=O)N(C)C)c1	none
CC1(C)C2CCC1(CS(=O)(=O)Nc1ccc(S(=O)(=O)NC3CCCCC3)cc1)C(=O)C2 (centres undefined)	KB-V1 MDR tox 16µM
Cc1ccc(-c2cc(-c3ccccc3C)[nH]n2)c(O)c1	KB-3-1 cytotox 21µM, HT1080-NT tox 21µM, HT1080 IDH1KD tx 18µM, KB-V1 MDR tox 13µM
CN1C(CSCC(F)(F)F)Nc2cc(Cl)c(S(N)(=O)=O)cc2S1(=O)=O (centres undefined)	none (no result: KB-3-1 cytotox, HT1080-NT tox, HT1080 IDH1KD tx, KB-V1 MDR tox)
O=NN(CCc1ccncc1)c1ccc(OCc2ccccc2)cc1	KB-V1 MDR tox 3.3µM
CCc1sc(N2C(=O)C3C4CCC(C4=C(C)C)C3C2=O)nc1-c1ccccc1 (centres undefined)	KB-V1 MDR tox 12µM
CCC(=O)N1c2ccccc2CC1C(=O)NCc1ccc(N(C)C)cc1 (centres undefined)	none (no result: HT1080-NT tox, HT1080 IDH1KD tx)
CSc1ccccc1C(=O)Nc1nc2ccccc2[nH]1	none
O=C(c1cccc(Cn2cccn2)c1)N1CCC(n2c(C3CCCO3)nc3cc(C(F)(F)F)ccc32)CC1 (centres undefined)	none (no result: ATXN2 expr inh, KB-3-1 cytotox, HT1080-NT tox, HT1080 IDH1KD tx, KB-V1 MDR tox)
CCN1c2ccccc2NC2C1C(C(C)=O)C(=O)N2c1ccc(Cl)cc1 (centres undefined)	HT1080-NT tox inconclusive, HT1080 IDH1KD tx 16µM
O=C(O)CCCCCC(=O)NN=C1CCCC1	none (no result: KB-3-1 cytotox, ATXN viability, HT1080-NT tox, HT1080 IDH1KD tx, KB-V1 MDR tox)
Fc1ccc(Nc2ccnc(Nc3ccc(F)cc3)n2)cc1	HT1080-NT tox inconclusive, HT1080 IDH1KD tx inconclusive, KB-V1 MDR tox 14.6µM
CCC(COC(=O)Nc1cccc(C)c1C)NC(=O)OCC(C)C (centres undefined)	KB-V1 MDR tox 9.2µM
COC1C(CO)OC(n2c3c(Cl)cccc3c3c4c(c5c6cccc(Cl)c6[nH]c5c32)C(=O)NC4=O)C(O)C1O (centres undefined)	ATXN2 expr inh inconclusive, KB-3-1 cytotox 8.2µM, ATXN viability inconclusive, HT1080-NT tox 4.6µM, HT1080 IDH1KD tx 5.8µM
COc1cc2nc(N3CCCN(C)CC3)nc(NC3CCOCC3)c2cc1OC	none (no result: ATXN2 expr inh, KB-3-1 cytotox, ATXN viability, KB-V1 MDR tox)
C#CCOCCOCCOCCNc1nc(N2CCN(C(=O)CCCCCCCCCCNC(=O)[C@H](CCCCN)n3cc(CCO)nn3)CC2)nc(N2CCN(C(=O)CCCCCCCCCCNC(=O)[C@H](CCCCN)n3cc(C[C@@H](C)CC)nn3)CC2)n1	ATXN viability inconclusive, HT1080-NT tox inconclusive, HT1080 IDH1KD tx inconclusive
C=CCNc1ncnc2c1[nH]c1ccccc12	KB-3-1 cytotox inconclusive
CCOC(=O)C1=C(C)C(c2cccc(Oc3ccccc3)c2)NC(=S)N1 (centres undefined)	HT1080-NT tox inconclusive, HT1080 IDH1KD tx inconclusive, KB-V1 MDR tox inconclusive
CCC(C)NC(=O)CSc1ccc(S(=O)(=O)N(C)C2CCCCC2)cn1 (centres undefined)	ATXN viability inconclusive, KB-V1 MDR tox 12µM
COc1ccc(Nc2nc3cc(-c4ccsc4)sc3c(=O)n2C)cc1OC	none
Cc1sc2ncnc(SCC(=O)NC3CC3)c2c1C	KB-V1 MDR tox 20.6µM
CCOc1ccc(C(=O)NCc2ccncc2)cc1OCC	ATXN viability inconclusive
CN(C)c1ccc(CC(=O)N2CCCC(c3cc(C(=O)Nc4ccc(C(C)(C)C)cc4)no3)C2)cc1 (centres undefined)	ATXN2 expr inh inconclusive, ATXN viability inconclusive, HT1080 IDH1KD tx 10.3µM
Cc1ccc(C(=O)NC(=S)Nc2ccc(S(=O)(=O)N3CCN(C)CC3)cc2)cc1	KB-V1 MDR tox 23.1µM
O=C(Nc1cccc(C(F)(F)F)c1)Oc1ccc(Cl)c2cccnc12	ATXN2 expr inh inconclusive, KB-3-1 cytotox inconclusive, HT1080-NT tox 16µM, HT1080 IDH1KD tx 15µM
Cc1cccn2c(=O)c(C(=O)NC3CC(C)CC(C)(C)C3)c(O)nc12 (centres undefined)	ATXN2 expr inh inconclusive, KB-3-1 cytotox inconclusive, ATXN viability inconclusive, KB-V1 MDR tox 23µM
COc1ccc(-c2cc(C(=O)NC(C)c3ccccc3)c3cc(C(C)C)ccc3n2)cc1 (centres undefined)	none (no result: HT1080-NT tox, HT1080 IDH1KD tx)
Cc1cc(N(C)C)cc(C)c1/C=C/c1cc[n+](C)c2ccccc12	KB-3-1 cytotox 4.61µM (no result: ATXN2 expr inh, ATXN viability, HT1080-NT tox, HT1080 IDH1KD tx)
CC1CCCN(S(=O)(=O)c2ccc(NC(=O)Cn3nnc(-c4ccccc4F)n3)cc2)C1 (centres undefined)	HT1080-NT tox inconclusive, HT1080 IDH1KD tx inconclusive
Cc1ccc(C(=O)NCC(=O)NCC(c2cccs2)N(C)C)cc1C (centres undefined)	KB-V1 MDR tox 14.6µM
O=C(NCC1CC1)C1Cc2c(-c3cccc(F)c3)ccnc2O1 (centres undefined)	HT1080-NT tox inconclusive
C/C(=N\NC(=O)c1cc(C)nc2ccccc12)c1ccco1	none
CCc1n[nH]c(=S)n1/N=C/c1ccccn1	none
Cc1ccccc1N/C(SCc1ccc(Cl)cc1)=C(/C#N)C(=O)NCc1ccco1	ATXN2 expr inh inconclusive, KB-3-1 cytotox inconclusive, HT1080-NT tox inconclusive, HT1080 IDH1KD tx inconclusive, KB-V1 MDR tox 12µM
Cc1ccc(C(=O)N/C(=C\c2ccc(-c3cc(Cl)ccc3Cl)o2)C(=O)NCc2cccnc2)cc1	KB-3-1 cytotox inconclusive, KB-V1 MDR tox 16µM
Cn1nnnc1SCC(=O)c1ccc(Br)s1	none
COc1ccc(-c2cc3nc(C)cc(N)n3n2)cc1	KB-3-1 cytotox inconclusive, ATXN viability inconclusive, HT1080-NT tox inconclusive, HT1080 IDH1KD tx 16µM, KB-V1 MDR tox inconclusive
CCOC(=O)C1=C(c2cccc(Oc3ccccc3)c2)NC(=S)NC1C (centres undefined)	KB-3-1 cytotox inconclusive, HT1080-NT tox inconclusive, KB-V1 MDR tox 16µM
O=C(c1ccccc1F)N1CCCC(c2ccccc2)C1 (centres undefined)	KB-V1 MDR tox 23µM
CCN(CC)c1ccc(NS(=O)(=O)c2cc3[nH]c(=O)c(=O)[nH]c3cc2C)c(C)c1	KB-V1 MDR tox inconclusive (no result: HT1080-NT tox, HT1080 IDH1KD tx)
